Reference: PubChem BioAssay (Tox21)
Records with an inconclusive call do not appear. Values without a mark were called inactive. The call rests on the fitted dose curve; in most records, active means well fitted cell-killing curve with a large enough effect in the repeat runs; inconclusive means weak or mixed curves, or effect the other way; inactive means no such curve, though single readings can be large or run the other way.

assay: qHTS assay for small molecule activators of the heat shock response signaling pathway - cell viability counter screen (AID 743209); settings: HSE-bla HeLa viability, CellTiter-Glo luminescence, 5 h; series mostly up to 62.6 µM; activity change, negative = cytotoxicity: at the top concentration; further: nearly all actives have a fitted effect of over 50% in size
Description: U.S. Tox21 Program National Center for Advancing Translational Sciences [NCATS] NIH Chemical Genomics Center [NCGC] U.S. Environmental Protection Agency [EPA] National Institutes of Environmental Health Sciences [NIEHS] National Toxicology Program [NTP] U.S. Food and Drug Administration [FDA] Tox21 Assay Overview: Various chemicals, environmental and physiological stress conditions may lead to the activation of heat shock response/ unfolded protein response (HSR/UPR). There are three heat shock transcription factors (HSFs) (HSF-1, -2, and -4) mediating transcriptional regulation of the human HSR. To identify the compounds that activate HSR signaling, HSE-bla HeLa cell line (Invitrogen, Carlsbad, CA, USA) containing a beta-lactamase reporter gene under the control of the heat shock response elements was used to screen Tox21 10K compound library. The cytotoxicity of the Tox21 compound library against the HSE-bla HeLa cell line was tested in parallel by measuring the cell viability using CellTiter-Glo assay (Promega, Madison, WI) in the same wells.
Tox21 Assay Protocol Summary: The CellSensor HSE-bla HeLa cells (Invitrogen, Carlsbad, CA, USA) were dispensed at 1500 cells/6uL/well into 1536-well black wall/clear bottom plates using a Multidrop combi (Thermo Fisher Scientific, Waltham, MA) dispenser. After the assay plates were incubated at 37 C and 5% CO2 overnight, 23 nL of compounds dissolved in DMSO, positive controls or DMSO only was transferred to the assay plate by a Pintool station (Kalypsys, San Diego, CA). The plates were incubated at 37 C for 5 h. After 1 uL of LiveBLAzerTM B/G FRET substrate was added using a Flying Reagent Dispenser (FRD, Beckman Coulter, Indianapolis, IN, USA), the plates were incubated at room temperature for 2.5 h, and fluorescence intensity was measured by an Envision plate reader (PerkinElmer, Shelton, CT). For cell viability readout that measures cytotoxicity, 3 ul/well of CellTiter-Glo reagent was added into the assay plates using a FRD. After 30 min incubation at room temperature, the luminescence intensity in the plates was measured using a ViewLux (PerkinElmer) plate reader.
On the % scale 0 is the no-effect control and ±100 the full control effect.

Compound	activity change, negative = cytotoxicity
CC1(C)[C@@H]2CC[C@@]1(C)[C@H](O)C2	-4.68%
CC1=C(C/C=C(\C)CCC[C@H](C)CCC[C@H](C)CCCC(C)C)C(=O)c2ccccc2C1=O	7.42%
Cc1c(N)c(=O)n(-c2ccccc2)n1C	-1.75%
CC(=O)N[C@H]1[C@H]([C@H](O)[C@H](O)CO)OC(C(=O)O)=C[C@@H]1N=C(N)N	11.5%
NC(=O)N[C@@H](CCC(=O)O)C(=O)O	9.07%
CN1CCN(c2cc3c(nn2)Oc2ccccc2N3C)CC1	-3.24% [at 29.1 µM]
Cc1ncc(COP(=O)(O)O)c(C=O)c1O	1.31%
Clc1cc(Cl)cc(Cl)c1	1.26%
CN1[C@@H]2CC[C@H]1CC(OC(=O)C(O)c1ccccc1)C2 (stereo not given in full)	-1.17%
C[N+](C)(CCOc1ccccc1)Cc1cccs1	-5.57%
CCCCCC(C)N (stereo not given)	-8.12%
CCCC(C)C(=O)OCC (stereo not given)	-18.3%
CCOc1ccccc1OCC	0.68%
CN(C)CCCN(C)CCCN(C)C	4.51%
Cc1cc(C)c(N=Nc2c(O)c(S(=O)(=O)O)cc3cc(S(=O)(=O)O)ccc23)cc1C	-2.28% [at 5.95 µM]
C=C(C)C(=O)OCCOCCOCCOCCOC(=O)C(=C)C	4.59%
CC(C)(C#N)Nc1nc(Cl)nc(NC2CC2)n1	-3.48%
Cc1ncc([C@@H](CCCCCCc2ccc3c(n2)NCCC3)CC(=O)O)cn1	0.0938%
CCCCCCCCN1CCCC1=O	2.71%
CC1=NN(c2cccc(S(=O)(=O)O)c2)C(=O)C1	-5.5%

Compound	activity change, negative = cytotoxicity
CN(C)CCN(C)CCN(C)C	2.66%
CNCC(O)c1ccc(O)c(O)c1 (stereo not given)	-4.09%
NC(=O)N1c2ccccc2CC(=O)c2ccccc21	-12.4%
CC(=O)c1cnccn1	-1.03% [at 81.1 µM]
C=COCC1CCC(COC=C)CC1 (stereo not given)	-2.66%
NC(=O)Cc1cccc2ccccc12	8%
CC(C)CC(C)(N)C#N (stereo not given)	-0.161% [at 81.1 µM]
C[N+]1(CC2COC(c3ccccc3)(c3ccccc3)O2)CCCCC1 (stereo not given)	-3.14% [at 29.1 µM]
CCOC(=O)COc1cc(-n2ncc(C(F)(F)F)c(C)c2=O)c(F)cc1Cl	0.841%
N[C@H](C(=O)O)[C@@H](O)c1ccc(O)c(O)c1	14.4%
c1ccc2sc(SN3CCOCC3)nc2c1	-5.57%
CO[Si](C)(OC)c1ccccc1	2.33%
COc1c(N2CCNC(C)C2)c(F)cc2c(=O)c(C(=O)O)cn(C3CC3)c12 (stereo not given)	12.7%
COc1ccccc1OCC1CNC(=O)O1 (stereo not given)	8.68%
CCCn1cc[n+](C)c1C	-0.477% [at 81.1 µM]
CCCCN(CCC(=O)OCC)C(C)=O	-0.935%
CC(C)(N)C#N	8.41% [at 81.1 µM]
O=C1NC(=O)C2CC=CCC12 (stereo not given)	-1.99%
CC(C)(C)OC(=O)c1cccc(N)c1	-3.5% [at 81.1 µM]
Clc1cc(Cl)c(Cl)nc1Cl	-3.54%
